The results in this text go back to PubChem BioAssay (EPA / NIEHS).

Each structure is given as a SMILES string. Records with an inconclusive call do not appear. Some structures have more than one record in an assay (separate samples or runs), and their calls can disagree. The source made the active and inactive calls. The calls were made as follows, unless noted: active = hit-call score of the fitted dose curve at least 0.9, where 1 is the maximum; inactive = score below 0.9.

Assay [1] has as its target human Vitamin D Receptor (VDR), VDR (gene 7421) (UniProt P11473). Description: ATG_VDR_TRANS: Attagene TRANS-FACTORIAL HepG2 Assay for human Vitamin D Receptor (VDR) (AID 2283022; active = hit-call score of the fitted dose curve at least 0.9, where 1 is the maximum). Summed up:
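HepG2 cells were transiently transfected with multiple GAL4-UAS reporter units, so signal reflects exogenous chimeric receptor-Gal4 activity. After 24 h compound exposure, reporter mRNA was measured by RT-PCR, fluorescent labelling and capillary electrophoresis, fitted for gain of signal versus DMSO.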

A short description of assay [2]: BSK_3C_SRB: Viability Assessment in the BioMAP Diversity Plus: 3C Assay (AID 2283023).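 Also: fitted both ways against DMSO so a hit may be signal rise or drop.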 The following applies: primary human endothelial cells (HUVEC). Summed up: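 Primary human umbilical vein endothelial cells in the 3C system were read 24 h after compound dosing. Total protein was stained with 0.1% sulforhodamine B after 10% TCA fixation and read at 560 nm, with bidirectional fitting against DMSO as baseline.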

Read-out in assay [3]: Matrix Metallopeptidase 1 (MMP1), MMP1 (gene 4312)
Briefly: BSK_BE3C_MMP1: BioMAP Diversity Plus: BE3C Assay for Matrix Metallopeptidase 1 (MMP1) Biomarker Activity (AID 2283024). The following applies: primary human bronchial epithelial cells; actives raise or lower the signal. An outline of the steps:
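ELISA measurement of MMP-1 after 24 h compound exposure of primary human bronchial epithelial cells. Changes in either direction fitted relative to DMSO; parallel SRB staining checked overt cytotoxicity.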

Assay [4] is described as follows: BSK_3C_Vis: BioMAP Diversity Plus: 3C Assay for Morphology Visualization (AID 2283025).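 Also: fitted both ways so gain or loss versus DMSO counts.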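 As to AC50: light microscopy image of cell morphology used as background control.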 As to conditions: primary human endothelial cells (HUVEC). An outline of the steps:
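Light-microscopy visualization of HUVEC cultures at 24 h post-treatment, with DMSO as baseline for bidirectional fitting.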

Read-out in assay [5]: Pselectin, SELP (gene 6403)
Briefly: BSK_4H_Pselectin: BioMAP Diversity Plus: 4H Assay for Pselectin Biomarker Activity (AID 2283026). As to conditions: primary human endothelial cells (HUVEC); actives raise or lower the signal. An outline of the steps:
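ELISA of surface P-selectin on HUVEC, 24 h after dosing, with parallel SRB staining (0.1% after 10% TCA fixation, 560 nm) for overt cytotoxicity. Activity fitted in both directions relative to DMSO.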

The nature of assay [6]: BSK_4H_SRB: Viability Assessment in the BioMAP Diversity Plus: 4H Assay (AID 2283027).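 Also: cells exposed to compound for 24 h before staining.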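 As to AC50: curves fitted both ways versus DMSO so AC50 may be loss or gain.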 The following applies: primary human endothelial cells (HUVEC). An outline of the steps: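 HUVEC, 24 h post-dose; 10% TCA fix, 0.1% SRB stain, A560 nm. Total protein = overt cytotoxicity, parallel to biomarker read. Bidirectional fit vs DMSO baseline.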
Assay [7] in a line: BSK_BE3C_SRB: Viability Assessment in the BioMAP Diversity Plus: BE3C Assay (AID 2283028).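 As to AC50: fitted both ways so AC50 may mark signal gain or loss versus DMSO.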 The following applies: primary human bronchial epithelial cells. An outline of the steps:
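Human primary bronchial epithelial cells were exposed to test chemicals for 24 h. Total protein in parallel cultures was then measured by staining with 0.1% sulforhodamine B after 10% TCA fixation, with absorbance read at 560 nm. Activity was fitted bidirectionally against DMSO.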

Read-out in assay [8]: Thrombomodulin, THBD (gene 7056)
Briefly: BSK_3C_Thrombomodulin: BioMAP Diversity Plus: 3C Assay for Thrombomodulin Biomarker Activity (AID 2283029). As to conditions: primary human endothelial cells (HUVEC); actives raise or lower the signal. An outline of the steps: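 ELISA measurement of thrombomodulin on HUVEC surface 24 h after chemical dosing; activity fitted in both directions relative to DMSO vehicle.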

Read-out in assay [9]: Urokinase-type plasminogen activator receptor (uPAR), PLAUR (gene 5329)
Description: BSK_4H_uPAR: BioMAP Diversity Plus: 4H Assay for Urokinase-type plasminogen activator receptor (uPAR) Biomarker Activity (AID 2283030). The following applies: primary human endothelial cells (HUVEC); actives raise or lower the signal. Summed up: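 Primary human umbilical vein endothelial cells were exposed to chemical for 24 h before cell-surface uPAR was quantified by ELISA. Activity was fitted bidirectionally against the DMSO negative control baseline.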

Read-out in assay [10]: Vascular endothelial growth factor receptor 2 (Homo sapiens) (UniProt P35968)
Description: BSK_4H_VEGFRII: BioMAP Diversity Plus: 4H Assay for Vascular endothelial growth factor receptor 2 (VEGFR2) Biomarker Activity (AID 2283031).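 As to AC50: cell-surface VEGFR2 protein level quantified by ELISA.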 The following applies: primary human endothelial cells (HUVEC); actives raise or lower the signal. Summed up:
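Primary human umbilical vein endothelial cells in the BioMAP 4H system were dosed with test chemical, and 24 h later VEGFRII was measured by ELISA. Activity was fitted bidirectionally against DMSO as negative control and baseline.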

human Vitamin D Receptor (VDR), VDR (gene 7421), sequence (P11473 whole entry, looked up, the tested form may be a part): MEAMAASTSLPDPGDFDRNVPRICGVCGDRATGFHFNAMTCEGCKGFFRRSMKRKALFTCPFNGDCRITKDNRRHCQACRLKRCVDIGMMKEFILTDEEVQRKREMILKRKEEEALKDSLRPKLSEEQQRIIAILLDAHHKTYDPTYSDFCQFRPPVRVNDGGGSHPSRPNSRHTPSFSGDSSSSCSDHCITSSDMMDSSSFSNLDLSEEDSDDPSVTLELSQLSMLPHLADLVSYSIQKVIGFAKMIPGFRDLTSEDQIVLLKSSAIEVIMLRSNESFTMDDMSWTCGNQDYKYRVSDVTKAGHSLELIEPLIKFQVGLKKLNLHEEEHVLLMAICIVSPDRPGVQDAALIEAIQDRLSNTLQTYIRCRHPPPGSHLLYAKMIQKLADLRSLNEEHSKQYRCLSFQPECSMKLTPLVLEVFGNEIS

As usually defined, the AC50 is the concentration at which the activity in the assay is half-maximal. Consider `CCC(C)Nc1c([N+](=O)[O-])cc(C(C)(C)C)cc1[N+](=O)[O-]` (configuration not stated), for which the result in assay [1], in [8] and in [9] was inactive. Besides, the AC50 in assay [2] was 20.2 µM (active); in [3], 11.1 µM (active); in assay [4] it was 39 µM (active); in [5] it was 20 µM (active); in assay [6], 19.7 µM (active); in assay [7], 14.7 µM (active). In assay [10], the AC50 is 21 µM (active).
On to `C#CCN1C(=O)COc2cc(F)c(N3C(=O)C4=C(CCCC4)C3=O)cc21`, for which the call in assay [1], in [2], in [3], in [4], in assay [6] and in assay [7] was inactive. Also, the result in assay [8], in [9] and in assay [10] was inactive.
Regarding `N#Cc1c(Cl)c(Cl)c(Cl)c(C#N)c1Cl`, the molecule was called inactive in assay [1]. Moreover, the AC50 in [3] was 4.1 µM (active); in assay [4], 0.468 µM (active); in [5], 0.911 µM (active); in assay [6], 1.96 µM (active); in assay [7], 1.72 µM (active); in [8], 0.148 µM (active). Moreover, the AC50 in assay [9] is 1.81 µM (active); in assay [10], 1.44 µM (active).
As for `O=S1OCC2C(CO1)C1(Cl)C(Cl)=C(Cl)C2(Cl)C1(Cl)Cl` (configuration not stated), the result in assay [1] and in [8] was inactive. Further, the AC50 in assay [3] was 36.6 µM (active); in [4] it was 16.3 µM (active); in [6], 27.7 µM (active); in [7], 20.9 µM (active); in assay [9], 30.5 µM (active); in assay [10], 34.8 µM (active).
Turning to `CC1(C)C(C=C(Cl)Cl)C1C(=O)OC(C#N)c1ccc(F)c(Oc2ccccc2)c1` (configuration not stated), the result in [1], in [3], in [6], in [7], in assay [8] and in assay [9] was inactive. Besides, in assay [10], the result was inactive. Moreover, the AC50 is 8.15 µM (active) in assay [2] and 9.8 µM (active) in assay [4].
Regarding `O=[N+]([O-])/N=C1\NCCN1Cc1ccc(Cl)nc1`, the molecule was called inactive in assay [1], in assay [3], in assay [4], in assay [6], in [7] and in assay [8]. In addition, the result in [9] and in assay [10] was inactive.
As for `COP(=S)(OC)Oc1ccc(SC)c(C)c1`, the call in assay [1], in assay [4], in assay [5], in assay [8], in [9] and in assay [10] was inactive. The AC50 is 3.97 µM (active) in [3], 5.31 µM (active) in assay [6] and 23.2 µM (active) in [7].
Consider `CC(C)(C)C(O)C(Oc1ccc(Cl)cc1)n1cncn1` (configuration not stated), for which the molecule was classed as inactive in assay [1], in assay [2], in assay [3], in assay [4], in assay [6] and in [7]. Besides, the result in assay [8], in assay [9] and in [10] was inactive.
In the case of `O=C(O)C(F)(F)C(F)(F)C(F)(F)C(F)(F)C(F)(F)C(F)(F)C(F)(F)F`, the result in [1], in assay [3], in [4], in assay [6], in assay [7] and in assay [8] was inactive. Moreover, the result in assay [9] and in assay [10] was inactive. In addition, the AC50 in [3] is 25.8 µM (active) [middle of 5 runs]; in [9] it was 1.49 µM (active).
Regarding `CCS(=O)(=O)c1cccnc1S(=O)(=O)NC(=O)Nc1nc(OC)cc(OC)n1`, the result in assay [1], in assay [3], in assay [4], in [6], in [7] and in assay [8] was inactive. Moreover, the result in [9] and in [10] was inactive.
As to `COC(=O)c1ccccc1S(=O)(=O)NC(=O)Nc1nc(C)nc(OC)n1`, the outcome in assay [1], in assay [3], in [4], in [5], in [6] and in assay [7] was inactive. Also, the result in assay [8], in assay [9] and in assay [10] was inactive.
Consider `COC(=O)c1ccccc1CS(=O)(=O)NC(=O)Nc1nc(OC)cc(OC)n1`, for which the molecule was classed as inactive in [1], in [3], in assay [4], in assay [6], in assay [7] and in assay [8]. Further, the result in assay [9] and in assay [10] was inactive.
Consider `O=C1c2ccccc2C(=O)N1SC(Cl)(Cl)Cl`, for which the molecule was classed as inactive in assay [1], in assay [4], in assay [5], in assay [6], in assay [8] and in [9]. Moreover, the result in [10] was inactive. Moreover, the AC50 is 34.9 µM (active) in assay [3] and 31.8 µM (active) in [7].
As for `CNC(=O)/C=C(\C)OP(=O)(OC)OC`, the molecule was called inactive in [1], in [3], in assay [4], in assay [5], in [6] and in assay [7]. The result in assay [8], in [9] and in assay [10] was inactive.
In the case of `CCC(C)(C)C(=O)OC1=C(c2ccc(Cl)cc2Cl)C(=O)OC12CCCCC2`, the call in [1], in [8] and in assay [10] was inactive. Also, the AC50 in assay [3] was 36.6 µM (active); in [4], 29.4 µM (active); in assay [6], 34.3 µM (active); in [7] it was 31.3 µM (active); in assay [9], 32 µM (active).
Turning to `CC[C@H](C)[C@H]1O[C@]2(C=C[C@@H]1C)C[C@@H]1C[C@@H](C/C=C(\C)[C@@H](O[C@H]3C[C@H](OC)[C@@H](O[C@H]4C[C@H](OC)[C@@H](O)[C@H](C)O4)[C@H](C)O3)[C@@H](C)/C=C/C=C3\CO[C@@H]4[C@H](O)C(C)=C[C@@H](C(=O)O1)[C@]34O)O2` (tested in a mixture with another compound), the molecule was classed as inactive in assay [1]. Besides, the AC50 is 11.1 µM (active) in assay [3]; 3.78 µM (active) in [4]; 5.3 µM (active) in assay [5]; 8.22 µM (active) in assay [6]; 4.65 µM (active) in assay [7]; 2.13 µM (active) in assay [8]. For the same molecule, the AC50 in assay [9] is 8.93 µM (active); in [10] it was 5.27 µM (active).
Turning to `O=C(O)COc1ccc(Cl)cc1Cl`, the call in assay [1], in assay [3], in [4], in [6], in assay [7] and in assay [8] was inactive. In addition, the result in assay [9] and in assay [10] was inactive.
With `[2H]C1([2H])[n+]2ccccc2-c2cccc[n+]2C1([2H])[2H]`, the molecule was classed as inactive in assay [1], in [4], in assay [6] and in assay [8]. Further, the values for the AC50 in assay [3], in [7] and in [9] were 2.08 µM (active), 13.3 µM (active) and 1.49 µM (active), respectively.
For `CC(C)OC(=O)Nc1cccc(Cl)c1`, the molecule was classed as inactive in assay [1], in assay [3], in assay [4], in assay [5], in assay [6] and in assay [7]. The outcome in assay [8], in assay [9] and in assay [10] was inactive.
For the molecule `CCN(CC)C(=O)SCc1ccc(Cl)cc1`, the molecule was called inactive in [1], in assay [3], in [4], in assay [5], in [6] and in [7]. In addition, the outcome in [8], in [9] and in [10] was inactive.
As for `OCCOc1ccccc1`, the outcome in assay [1], in assay [3], in assay [4], in [6], in [7] and in assay [8] was inactive. For the same molecule, the outcome in assay [9] and in [10] was inactive.
On to `O=C(O)CCCOc1ccc(Cl)cc1Cl`, for which the molecule was classed as inactive in [1], in [3], in [4], in assay [5], in assay [6] and in [7]. The outcome in assay [8], in assay [9] and in assay [10] was inactive.
For the molecule `Cc1cc(C)nc(NC(=O)NS(=O)(=O)c2ccccc2C(=O)OC2COC2)n1`, the result in assay [1], in assay [2], in assay [3], in [4], in [6] and in assay [7] was inactive. Further, the outcome in [8], in assay [9] and in assay [10] was inactive.
Take `CCOCN(C(=O)CCl)c1c(C)cccc1CC`: the molecule was called inactive in assay [1], in [3], in assay [6], in [8], in [9] and in [10]. In addition, the figures for the AC50 in [4] and in assay [7] were 39 µM (active) and 20 µM (active), respectively.
For the molecule `Clc1ccccc1-c1nnc(-c2ccccc2Cl)nn1`, the call in assay [1], in assay [2], in assay [3], in assay [4], in [6] and in assay [7] was inactive. The result in assay [8], in assay [9] and in [10] was inactive.
